In the library only some 4.6% were active in any assay of this set; here they are far more common.
D1 antagonist – Antagonist of Human D 1 Dopamine Receptor: qHTS | HEK293 TREx D1 cells, calcium flux, dopamine EC80; stronger effect = lower value | activity change, negative = inhibition, % at 10 µM | 3.2% of 360,000 active; in the data active means activity change below about -30%; further: on the % scale 0 is the no-effect control and ±100 the full control effect
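Calcium flux readout: force-coupled, inducible Hek293 Trex D1 line, cells induced overnight at 30 C with tetracycline, dye-loaded 30–90 min at RT. Antagonism scored against EC80 dopamine challenge given 180 s after compound.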
TRHR enhancer – qHTS for Small Molecule Agonists and Allosteric Enhancers of Human TRH Receptor: Primary Screen for Enhancers; Thyrotropin-releasing hormone receptor (Homo sapiens), P34981; TRHR cells, fluo-8 calcium fluorescence, EC20 TRH enhancement; enhancement, % at 2 µM; 0.66% of 360,000 active; AID 493056, 2011; in the data active means enhancement above about 30%; further: 0% is about no effect
Target sequence (P34981 whole entry, looked up): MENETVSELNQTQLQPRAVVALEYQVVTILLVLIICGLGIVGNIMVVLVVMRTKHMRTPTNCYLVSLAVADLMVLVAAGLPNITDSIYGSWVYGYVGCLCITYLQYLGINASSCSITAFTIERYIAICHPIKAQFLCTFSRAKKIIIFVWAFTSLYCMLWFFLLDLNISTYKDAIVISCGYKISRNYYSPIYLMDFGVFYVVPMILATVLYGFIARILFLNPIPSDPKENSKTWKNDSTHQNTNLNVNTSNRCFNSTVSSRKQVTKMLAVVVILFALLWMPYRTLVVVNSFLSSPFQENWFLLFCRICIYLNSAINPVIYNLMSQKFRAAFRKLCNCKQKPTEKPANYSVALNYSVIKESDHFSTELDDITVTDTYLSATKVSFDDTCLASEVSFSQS
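Enhancer read-out: after compound pinning and an initial kinetic agonist-mode read, an EC20 of TRH (10 nM final) was injected and fluo-8 calcium signal (Ex 480/Em 530) followed at 1 s/cycle for 100 cycles in TRHR-expressing cells.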
D1 ag – Allosteric Agonists of the Human D1 Dopamine Receptor: qHTS; D(1A) dopamine receptor (Homo sapiens), P21728; HEK293 T-REx D1 cells, calcium flux, agonist mode; activation, % at 2 µM; 1% of 360,000 active; AID 504660, 2011; further: 0% is about no effect
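Inducible HEK293 T-REx D1 cells, force-coupled to calcium signalling, were plated at 4000 cells/well with tetracycline and held overnight at 30 C. After no-wash calcium dye loading, compound-evoked calcium rise over 180 s flagged agonists.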
TRHR ag – qHTS for Small Molecule Agonists and Allosteric Enhancers of Human TRH Receptor: Primary Screen for Agonists; Thyrotropin-releasing hormone receptor (Homo sapiens), P34981; TRHR cells, calcium flux fluo-8, FDSS agonist mode; activation, % at 2 µM; 0.18% of 360,000 active; AID 493084, 2011; further: 0% is about no effect
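Steps: seed TRHR cells overnight; add fluo-8 no-wash Ca dye, RT 30 min–1.5 h; record 10 s baseline; pin-transfer compounds; monitor fluorescence 1 cycle/s for the agonist window. Calcium increases flag candidate agonists.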
D1 PAM – Potentiators of Human D1 Dopamine Receptor: qHTS | HEK293 TREx D1 cells, calcium flux, dopamine EC20 potentiation | potentiation, % at 10 µM | 0.036% of 360,000 active; in the data active means potentiation above about 30%; further: 0% is about no effect
An asterisk follows results filed as active. Unless noted, no stated cut-off is given here; in the data, active means activation above about 30%; inactive means the rest.

Results for COc1cccc(-c2ccc3c(N)c(C(=O)c4ccc(F)cc4)sc3n2)c1 ?
D1 antagonist: -10; TRHR enhancer: 8; D1 ag: 150*; TRHR ag: 24; D1 PAM: -4

How did COc1cc(/C=C2/SC(=S)N(Cc3ccccc3)C2=O)ccc1O do in these assays?
D1 antagonist: 6; TRHR enhancer: 7; D1 ag: 102*; TRHR ag: 39*; D1 PAM: 8

How did COc1cccc(CNC(=O)CN(c2cc(C)cc(C)c2)S(=O)(=O)c2c(C)noc2C)c1 do in these assays?
D1 antagonist: -24; TRHR enhancer: -2; D1 ag: 4; TRHR ag: -1; D1 PAM: -2

How did Cc1ccc(NC(=O)CCNS(=O)(=O)c2ccccc2F)cc1S(=O)(=O)N1CCOCC1 do in these assays?
D1 antagonist: -59*; TRHR enhancer: -5; D1 ag: 1; TRHR ag: -1; D1 PAM: -3

Results for Cc1cc(C)c2nc(NNC(=O)c3cc(=O)c4ccccc4o3)sc2c1 ?
D1 antagonist: -4; TRHR enhancer: 1; D1 ag: 5; TRHR ag: -1; D1 PAM: -4

Results for Cc1ccnc(NC(=O)C23CC4CC(CC(C4)C2)C3)c1 ?
D1 antagonist: 5; TRHR enhancer: -2; D1 ag: 5; TRHR ag: 0; D1 PAM: 0

What do the screens show for `CC(=O)Nc1ccc2c(c1)CN(c1cc(C)ccc1C)CO2`?
D1 antagonist: -37*; TRHR enhancer: -3; D1 ag: 9; TRHR ag: 0; D1 PAM: -2

What do the screens show for `COc1cc(NC(=O)c2cc(-c3ccccc3O)no2)cc(OC)c1OC`?
D1 antagonist: 12; TRHR enhancer: -7; D1 ag: 0; TRHR ag: -1; D1 PAM: -1

Results for Cn1c(=O)c2cn3ncccc3c2n(C)c1=O ?
D1 antagonist: 2; TRHR enhancer: 4; D1 ag: 2; TRHR ag: 1; D1 PAM: 9

Results for CC(Sc1ccccn1)C(=O)Nc1ccc(S(N)(=O)=O)cc1 (stereo not given) ?
D1 antagonist: 18; TRHR enhancer: 1; D1 ag: 7; TRHR ag: 0; D1 PAM: 2

How did COc1ccc(COC(=O)C2CCN(S(=O)(=O)c3ccc(F)cc3)CC2)cc1 do in these assays?
D1 antagonist: -35*; TRHR enhancer: -5; D1 ag: 37*; TRHR ag: 2; D1 PAM: -2

What do the screens show for `COc1cc(OC)cc(-c2nc3nc(C)c(CCC(=O)Nc4ccc(C)c(C)c4)c(C)n3n2)c1`?
D1 antagonist: -57*; TRHR enhancer: 6; D1 ag: 3; TRHR ag: 1; D1 PAM: -3

What do the screens show for `COc1ccc(CCNC(=O)COC(=O)c2ccc(C)s2)cc1OC`?
D1 antagonist: -33*; TRHR enhancer: -2; D1 ag: 7; TRHR ag: 0; D1 PAM: -12

Results for COc1ccc(C(=O)N/N=C(\C)Cn2nc([N+](=O)[O-])cc2C)cc1 ?
D1 antagonist: -15; TRHR enhancer: -5; D1 ag: 2; TRHR ag: 0; D1 PAM: 0

How did CCOC(=O)N1CCN(S(=O)(=O)/C=C/c2ccccc2)CC1 do in these assays?
D1 antagonist: 10; TRHR enhancer: -4; D1 ag: 1; TRHR ag: 0; D1 PAM: -8

Results for COc1ccc(S(=O)(=O)N2CCC(O)(c3ccc(Cl)cc3)CC2)cc1 ?
D1 antagonist: -36*; TRHR enhancer: 0; D1 ag: 11; TRHR ag: 1; D1 PAM: -7
